# Experimental data taken from PubChem BioAssay AID1851 (National Center for Advancing Translational Sciences (NCATS), 2009).
# The whole screen tested about 16,000 compounds, of which about 5,800 (36%) were called active. Another 23% or so got no clear call; they are omitted. The call rests on the fitted dose curve; in most records, active means well fitted curve in the direction sought with a large enough effect; inconclusive means small, poorly fitted or top-dose-only effect, or effect the other way; inactive means no such curve, though single readings can be large or run the other way. The list shows a part of the results.
# Target: Cytochrome P450 2C19 (Homo sapiens) (UniProt P33261)
# Sequence (P33261 whole entry, looked up): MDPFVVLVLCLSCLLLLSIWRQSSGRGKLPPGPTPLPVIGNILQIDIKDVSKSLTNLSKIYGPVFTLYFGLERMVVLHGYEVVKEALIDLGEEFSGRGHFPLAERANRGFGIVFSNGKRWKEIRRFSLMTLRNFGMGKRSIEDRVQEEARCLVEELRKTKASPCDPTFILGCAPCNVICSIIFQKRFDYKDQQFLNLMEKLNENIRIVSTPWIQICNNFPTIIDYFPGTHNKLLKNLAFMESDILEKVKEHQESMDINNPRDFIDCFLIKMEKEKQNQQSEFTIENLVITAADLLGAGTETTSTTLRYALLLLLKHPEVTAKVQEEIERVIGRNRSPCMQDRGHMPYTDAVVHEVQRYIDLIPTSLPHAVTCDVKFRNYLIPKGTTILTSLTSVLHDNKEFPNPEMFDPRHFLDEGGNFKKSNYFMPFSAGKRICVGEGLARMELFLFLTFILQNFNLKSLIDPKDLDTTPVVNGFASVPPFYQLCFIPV
# Experiment: Cytochrome panel assay with activity outcomes
# Details: recombinant CYP, pro-luciferin dealkylation, luminescence, p450-cyp2c19; series mostly up to 57.1 µM
# On the % scale 0 is the no-effect control and ±100 the full control effect.
Compound,AC50,"activity, negative = inhibition"
O=C(c1ccc(Br)cc1)c1cc([N+](=O)[O-])ccc1N1CCCCC1,1.26 µM (active),–
Cc1ccc(N(CCC#N)C(=O)CSc2ccc3c(c2)OCCO3)cc1,2 µM (active),–
Cn1cccc1C(=O)N1CCC2(CCN(C(=O)Nc3ccccc3)CC2)CC1,inactive,–
COc1ccc(CNc2nc(-c3ccc4c(c3)OCO4)nc3ccccc23)c(OC)c1,7.94 µM (active),–
O=c1[nH]ncn2cccc12,inactive,–
CCOC(=O)c1[nH]c(C(=O)O)c(CCN(CC)CC)c1C,inactive,–
CN1CCCN(C2C3CC4CC(C3)CC2C4)CC1 (stereo not drawn),inactive,–
CCCC/C=C/C(NC(=O)Oc1cccc(C(F)(F)F)c1)c1ccccc1 (stereo not drawn),3.16 µM (active),–
Cc1ccc(CS(=O)(=O)CCC(=O)NCc2ccccn2)cc1,inactive,–
C[C@@H](C(=O)NCc1ccc(S(C)(=O)=O)cc1)[C@@H]1C[C@@]1(C)[C@@H](NC(=O)OCc1ccccc1)c1ccccc1,1.26 µM (active),–
O=S(=O)(c1ccccc1)N1CCC2(CC1)CN(c1ncccn1)C2,inactive,–
COc1ccc(CCNC(=O)COC(=O)c2cnc(C)cn2)cc1,inactive,–
CC(C)NC(=O)N1CCC2(CC1)CCN(C(=O)c1cccn1C)CC2,inactive,–
COC(=O)[C@H]1C[C@@H]1[C@H](NC(C)=O)c1ccccc1,inactive,–
COc1cccc([C@@H]2Oc3ccc(OC)cc3/C(=N/OC[C@@H](C)[C@H](OCc3ccccc3)C(C)C)[C@@H]2O)c1,2 µM (active),–
CCCCCN=c1ccn(Cc2ccccc2)c2ccccc12,0.251 µM (active),–
c1ccc(NCCSc2nc3ccccc3s2)cc1,0.398 µM (active),–
CC(C)Oc1ccc(N2CC(C(=O)OCC(=O)NCc3ccccc3)CC2=O)cc1 (stereo not drawn),15.8 µM (active),–
O=C(Nc1ccccc1C(=O)O)c1ccc2ccccc2n1,inactive,–
COc1cc(C2C(=O)N(C3CCCC3)CC(=O)N2Cc2ccco2)ccc1OC(C)C (stereo not drawn),4.47 µM (active),–
O=C(Nc1ccccc1Cl)c1ccccc1Cl,20 µM (active),–
COc1cccc(-c2ccc3ncnc(NCCc4c[nH]c5ccc(OC)cc45)c3c2)c1,3.16 µM (active),–
CN(NC(=O)NN)c1ncc(C(F)(F)F)cc1Cl,10 µM (active),–
Oc1c(Cl)cc(CN(Cc2cc(Cl)c(O)c(Cl)c2)C2CCCCC2)cc1Cl,–,-4.32% [at 11.4 µM] (inactive)

Compound,AC50,"activity, negative = inhibition"
CCCN(CCC)C(=O)[C@@H](CCC(=O)O)NC(=O)c1ccccc1,inactive,–
CC(=O)C[C@H](c1ccc([N+](=O)[O-])cc1)c1c(O)c2ccccc2oc1=O,inactive,–
COc1ccc(-c2nc(C(=O)N3CCN(C)CC3)sc2-c2ccc(OC)cc2)cc1,inactive,–
CCOc1cc2[nH]c(=O)n(CCC(=O)NCc3ccc(OC)cc3)c(=O)c2cc1OCC,inactive,–
O=C(Cc1ncc(C(F)(F)F)cc1Cl)Nc1cccc(Br)c1,2.82 µM (active),–
COC(=O)N1CCC[C@@]2(CCN(C(=O)Nc3cccc(F)c3)C2)C1,inactive,–
COC(=O)[C@@]1(Cc2ccccc2)[C@H]2c3cc(C(=O)N4CCCC4)n(Cc4ccccn4)c3C[C@H]2CN1C(=O)c1ccccc1,10 µM (active),–
CC(C)(C)C(=O)OCOC(=O)[C@@H]1N2C(=O)[C@@H](NC(=O)[C@H](N)c3ccccc3)[C@H]2SC1(C)C,inactive,–
COc1ccccc1-c1cncnc1NCc1cccnc1,3.16 µM (active),–
COc1cc2c(cc1OC)CN(C(=S)Nc1ccccc1)CC2,2.51 µM (active),–
O=C(c1cccc(F)c1)N1CCC2(CCCN(c3ccccc3)C2)CC1,5.01 µM (active),–
O=C(c1cc(O)c(O)c([N+](=O)[O-])c1)c1ccccc1F,inactive,–
CC1=c2c(oc3cc(O)c(Nc4c(C)cc(O)cc4O)c(C)c23)=CC(=O)C1=Nc1c(C)cc(O)cc1O,3.16 µM (active),–
COc1ccccc1CN(Cc1cc2cc3c(cc2[nH]c1=O)OCCO3)Cc1nnnn1Cc1ccco1,7.08 µM (active),–
CC1=CC(=C2C(=O)c3ccccc3C2=O)C=C(C)N1Cc1ccco1,4.47 µM (active),–
CCNc1ncc2nc(-c3cccs3)c(=O)n(C)c2n1,inactive,–
O=C(CNC(=O)c1cccs1)NCC(=O)OCc1ccc(Cl)cc1Cl,5.01 µM (active),–
C[N+](C)(C)c1ccc([C@H](N)C(=O)O)cc1,–,-19.4% [at 11.4 µM] (inactive)
Clc1ccccc1-c1nc(NCc2cccs2)c2ccccc2n1,7.94 µM (active),–
O=C(NCCc1ccccc1)N1c2ccccc2Sc2ccccc21,2.82 µM (active),–
Cc1ccccc1Oc1ncnc2oc(-c3ccccc3)cc12,3.98 µM (active),–
Cc1nnsc1SCC(=O)O,inactive,–
CCOC(=O)c1ccc(Nc2nc(-c3cccnc3)nc3ccccc23)cc1,3.55 µM (active),–
O=C(CCc1ccccc1)Nc1ncn[nH]1,inactive,–

Compound,AC50,"activity, negative = inhibition"
CCN(CC)CCNc1ccc(CO)c2sc3ccccc3c(=O)c12,–,-7.59% [at 25.6 µM] (inactive)
CN1CCN(CN2C(=O)C3C4C=CC(C3C2=O)C2C3C(=O)N(CN5CCN(C)CC5)C(=O)C3C42)CC1 (stereo not drawn),–,27.4% [at 11.4 µM] (inactive)
Cn1c(=O)c2c(ncn2CCO)n(C)c1=O,–,33.6% [at 25.6 µM] (inactive)
COc1ccc2cc3cc(C(=O)NCCCN4CCOCC4)oc3nc2c1,inactive,–
C[C@@H](C(=O)NCCc1c[nH]c2ccccc12)[C@H]1C[C@]1(C)[C@H](NC(=O)OCc1ccccc1)c1ccccc1,2.51 µM (active),–
CC1(C)O[C@@H]2C[C@H]3[C@H]4C[C@H](F)C5=CC(=O)CC[C@]5(C)[C@@H]4[C@H](O)C[C@]3(C)[C@]2(C(=O)CO)O1,–,18.6% [at 25.6 µM] (inactive)
CCOC(=O)C[n+]1c(C)sc2ccc(OC)cc21,5.01 µM (active),–
CC(=O)Nc1ccc2c(c1)C(=Nc1ccc(C(=O)O)cc1)c1ccccc1-2,–,24.2% [at 11.4 µM] (inactive)
CC(=O)Nc1ccc(NC(=O)CSc2nnc(-c3ccccc3)n2Cc2ccc3c(c2)OCO3)cc1,3.55 µM (active),–
CCC(C)OC(=O)C1=C(C)NC(=O)CC1c1ccccc1OC (stereo not drawn),2 µM (active),–
COc1ncc2ncc(=O)n(Cc3cccs3)c2n1,inactive,–
CSc1ccc(CNc2ccc(C)c(C)c2)cc1,0.0316 µM (active),–
CNc1nc(-c2cccc(C#N)c2)nc2ccccc12,7.94 µM (active),–
COc1ccccc1N1CCN(CCn2c(=O)[nH]c3c([nH]c4ccccc43)c2=O)CC1,inactive,–
COc1ccc(CNc2ccnc(-c3cccnc3)n2)c(OC)c1,2 µM (active),–
CNC(=O)[C@@H]1O[C@@H](n2cnc3c(NCc4cccc(I)c4)ncnc32)[C@H](O)[C@@H]1O,inactive,–
Cc1ccc(S(=O)(=O)NNc2ccccc2)cc1,2.82 µM (active),–
CC[C@H](C)N(C)C(=O)c1cc2ccccc2c(-c2ccccc2Cl)n1,inactive,–
Cc1ccc(-n2c(C)cc(/C=C(\C#N)C(=O)NCC3CCCO3)c2C)cc1 (stereo not drawn),3.16 µM (active),–
COc1ccc(N2CCN(Cc3nc4c(c(=O)n(C)c(=O)n4C)n3CC(C)=O)CC2)cc1,inactive,–
COCC(=O)N1CCC[C@@]2(CCN(Cc3ccccc3OC)C2)C1,inactive,–
Cc1cc(NC(=O)c2ccco2)ccc1-n1cnnn1,17.8 µM (active),–
NC(=O)CNC(=O)[C@@H]1CC2(CC(c3cccc([N+](=O)[O-])c3)=NO2)CN1C(=O)c1ccccc1 (stereo partly drawn),inactive,–
CC(C)N1CCC(=NNC(=O)c2ccc(Br)o2)CC1,inactive,–

Compound,AC50,"activity, negative = inhibition"
CCCC(=O)Nc1nnc(SCC(=O)NCc2cccs2)s1,14.1 µM (active),–
COc1ccccc1N1CCN(C[C@@H](C(=O)NC(C)(C)C)c2ccccc2)CC1,inactive,–
CCOC(=O)CSc1ncc(OC)c(Sc2ccc(Cl)cc2)n1,1.78 µM (active),–
COc1ccccc1CCn1c(=O)c(-c2cccs2)nc2cncnc21,2 µM (active),–
O=c1c(-c2nnc(SCc3ccc(Cl)c(Cl)c3)o2)cccn1Cc1ccccc1,1.41 µM (active),–
C[C@@](N)(C(=O)O)c1ccc(S(=O)(=O)O)cc1,inactive,–
CN(C)C(=O)/N=N\C(=O)N(C)C,inactive,–
CSc1nnc(-c2sc(-c3ccccc3)nc2C)n1C,inactive,–
C[C@@]12CCC(=O)C=C1CC[C@@H]1[C@@H]2[C@H](O)C[C@]2(C)[C@@H]1CC[C@]2(O)C(=O)CO,inactive,–
COCCn1c(=S)[nH]c2cc(C(=O)NC(C)C)ccc2c1=O,15.8 µM (active),–
O=C(O)c1ccc(Sc2nnnn2-c2ccccc2)c([N+](=O)[O-])c1,inactive,–
C[C@@]12CCC(=O)C=C1CC[C@H]1[C@H]3CC[C@](O)(C(=O)CO)[C@]3(C)CC(=O)[C@@H]12,inactive,–
Clc1cccc(Cl)c1CSc1nnc(/C=C/c2ccccc2)o1,10 µM (active),–
O=c1[nH]c(=O)n([C@@H]2C[C@H](O)[C@H](CO)O2)cc1C(F)(F)F,–,-2.44% [at 25.6 µM] (inactive)
CC(C)c1ccc(/C=C2\C=C(c3ccc4ccccc4c3)OC2=O)cc1,–,-31.6% [at 11.4 µM] (inactive)
O=C(Oc1ccc2c(c1)CN(Cc1ccccc1)CO2)c1ccccc1,–,-25.4% [at 11.4 µM] (inactive)
CC(C)N1CCN(c2ccc(OC[C@@H]3CO[C@@](Cn4cncn4)(c4ccc(Cl)cc4Cl)O3)cc2)CC1,inactive,–
COc1ccc(NC(=O)N2CCC3(CC2)CCN(S(=O)(=O)c2ccccc2)CC3)cc1,inactive,–
Cc1cc(C)cc(C(=O)N(NC(=O)Nc2ccc(Cl)cc2)C(C)(C)C)c1,1.58 µM (active),–
COc1cccc(Nc2nc(-c3ccc(O)cc3)cs2)c1,2.51 µM (active),–
C/C(=N\Nc1ccc([N+](=O)[O-])cc1)c1cccc(N)c1,1.26 µM (active),–
